Screens deposited in PubChem BioAssay by National Center for Advancing Translational Sciences (NCATS).
This is a sample that favours compounds with a hit; in the whole collection about 12% have one here.
Marburg entry inh – qHTS for inhibitors of binding or entry into cells for Marburg Virus; Potency, µM (top dose mostly 37.8 µM), hits mostly inhibitors; Marburg virus pseudotyped entry inhibition, cell reporter; AID 540276, 2011; hit rate 1.8% among 300,000; calls by dose curve; tested in HEK293 cells
Lassa entry inh – qHTS for Inhibitors of binding or entry into cells for Lassa Virus. hit rate 1.2% among 300,000. Potency, µM (doses to about 37.9 µM), hits mostly inhibitors. Lassa virus pseudotype entry inhibition, cell reporter. AID 540256, 2011; calls by dose curve; tested in HEK293 cells; also: nearly all actives have a fitted effect of over 50% in size
Shiga inhibitor – A qHTS for Small Molecule Inhibitors of Shiga Toxin; Vero cells, Shiga toxin protein synthesis inhibition reporter; inhibition, % at 38.7 µM; hit rate 9.2% among 290,000; in the data active = inhibition mostly above about 28%, no sharp cut-off; inactive = mostly below about 43%
Cycloheximide cs – Cycloheximide Counterscreen for Small Molecule Inhibitors of Shiga Toxin; max response, %; cell reporter, cycloheximide protein synthesis inhibition counterscreen; hit rate 12% among 300,000; in the data active = max response mostly above about 13%, no sharp cut-off; inactive = mostly below about 14%; also: read at 38.3 µM for the half of the compounds with a filed dose
A number is an active result; n = inactive; u = inconclusive; x = not tested or not shown; ! = not confirmed by another sample.

SMILES	Marburg entry inh	Lassa entry inh	Shiga inhibitor	Cycloheximide cs
CSCC[C@H](NC(=O)[C@@H]1CSC2c3ccccc3C(=O)N21)C(=O)NCc1ccco1 (stereo partly specified)	x	x	n	n
Clc1ccc(CN2CCC(c3nc4ccc(Cl)cc4[nH]3)CC2)cc1	11µM	u	n	n
O=C(c1ccccc1Cl)N1CCC(N2CCC(C(=O)N3CCCC3)CC2)CC1	x	x	n	24
CCN1C(=O)NC(c2ccco2)C(C(C)=O)=C1C (stereo unspecified)	n	x	x	x
Cc1cc(C)cc(C(=O)NCC(=O)OCC(=O)NC2CC2)c1	n	n	x	x
COc1cccc(NC(=O)CN(C)C(=O)c2ccc(-c3ccccc3Cl)o2)c1	n	n	n	11
O=C(OCc1ccc(C(=O)c2ccccc2)cc1)c1cccc(-c2nnc(-c3ccccc3)o2)c1	u	u	64	22
CC(=O)c1sc(NC(=O)c2ccccc2F)nc1-c1ccccc1	n	n	134	43
COc1ccccc1NC(=O)NCCC1=CCCCC1	u	n	n	n
COc1ccc(CC2S/C(=N/N=C/c3ccc(O)cc3)NC2=O)cc1 (stereo unspecified)	n	1.46µM	n	n
Cc1ccc(N2C(=O)C(Cl)=C(N3CCCCCC3)C2=O)cc1	x	x	n	26.8
O=C(CSc1nnc(NCc2ccccc2)s1)c1ccco1	n	n	78.0	n
COc1ccc(-n2c(SCCC(=O)O)nnc2-c2ccncc2)cc1	n	n	n	n
Cc1ccnc(NC(=O)Cc2ccc([N+](=O)[O-])cc2)c1	n	n	n	19
COc1cccc(C(=O)NNS(=O)(=O)c2ccc(C)cc2)c1	u	n	n	n
Cc1ccc(Oc2cc(-n3nc(C)cc3C)ncn2)cc1	n	n	58.5	17.1
CCOC(=O)C1CCN(C(=S)Nc2ccc(CC)cc2)CC1	n	u	n	42.6
COc1ccc(-c2cccc(C(=O)NCC(=O)O)c2)cc1	n	n	35.5	23.3
C(=C\c1ccccc1)/C=N/Nc1nc2ccccc2[nH]1	u	n	89	27
COC(=O)C1C(O)=C(C(C)=Nc2cccc3ccccc23)C(=O)CC1(C)C (stereo unspecified)	x	x	n	n
O=C1C=CC(=O)N1CCCCCCN1C(=O)C=CC1=O	u	u	n	n
CC1(C)Cc2ccccc2C(N/N=C/c2cccc(F)c2)=N1	u	u	n	n
Cc1ccc(C)c(Cn2c(=O)n(Cc3ccccc3)c(=O)c3sc4ccccc4c32)c1	n	n	x	x
COc1cc(OC)cc(C(=O)Nc2cc(C)on2)c1	x	x	n	n
O=c1c(C(c2ccc(F)cc2)c2c(O)nc3n(c2=O)CCS3)c(O)nc2n1CCS2	n	n	n	n
SMILES	Marburg entry inh	Lassa entry inh	Shiga inhibitor	Cycloheximide cs
CC(=O)N1CCCC1c1nc2ccccc2n1Cc1ccccc1F (stereo unspecified)	n	n	x	x
CC(OC(=O)c1cccnc1)C(=O)Nc1ccc2c(c1)OCO2 (stereo unspecified)	n	n	n	n
CCOC(=O)c1csc(COc2ccccc2Cl)n1	x	x	52.5	32.5
COc1cc(NC(=O)c2cc(-c3ccc(Cl)c(Cl)c3)on2)cc(OC)c1OC	n	u	x	x
COc1cccc(/C=C2\N=C(c3cncc(Br)c3)OC2=O)c1	n	n	n	25
Cc1ccc2nc(SCC(=O)c3cc(C)n(C)c3C)[nH]c2c1	n	n	n	n
CCc1ccccc1Nc1nc(N)nc(CSc2nnnn2C)n1	n	n	n	n
c1cncc(Nc2nc(-c3cccs3)cs2)c1	n	n	102.9	63.1
Cc1cc(C(=O)Nc2sc3c(c2C#N)CCC(C)C3)no1 (stereo unspecified)	u	u	76	36
CCn1c(SCC(=O)c2ccc3c(c2)OCCO3)nnc1C(C)C	n	n	n	19.2
CCc1ccc(Nc2nc3ccccc3c3nnc(C)n23)cc1	x	n	x	x
Cc1sc(NC(=O)c2cccs2)nc1-c1ccccc1	u	n	n	34
CCN(CCC#N)c1ccc(/C=N/Nc2nc(C)cc(=O)[nH]2)c(C)c1	n	n	n	n
CC(=O)N1CCN(c2nc3ccc(Br)cc3s2)CC1	x	x	53	27
Cc1nn(Cc2ccc(Cl)cc2)c(C)c1NC(=O)c1noc2c1CCc1ccccc1-2	n	n	n	n
COc1cccc(-c2nc(N3CCN(Cc4ccccc4)CC3)c3ccccc3n2)c1O	n	x	n	n
COc1ccc(-c2csc(-c3cccnc3)n2)cc1C	n	n	90	n
Cc1ccc(-c2nc(CN(C)Cc3ccc4nccnc4c3)c(C)o2)s1	n	n	n	n
CCC1=C(c2ccc(C)cc2)S(=O)(=O)N=C1N1CCC(C(=O)NCc2ccc(N(C)C)cc2)CC1	x	n	x	x
O=C(Nc1cnn(Cc2ccc(F)cc2)c1)c1noc2c1CCCC2	x	x	152.5	44.9
CC(=O)N1CCN(Cc2nc(-c3cccc(Cl)c3)no2)CC1	n	n	43.4	18.1
Cc1ccc(C)c(S(=O)(=O)NC(C)C(=O)Nc2ccc(-c3nc4ccccc4s3)cc2)c1 (stereo unspecified)	n	n	83	53
N#C[C@@H](C(=O)NC1CCCCC1)c1nc2ccccc2nc1N1CCN(c2ccccc2F)CC1	n	x	x	x
Cc1sc2nc3c4ccccc4c(NCc4ccco4)nn3c(=O)c2c1C	n	u	135	73
N#C/C(=C/c1ccc(O)c(O)c1)c1nc2ccccc2[nH]1	x	x	77	26
SMILES	Marburg entry inh	Lassa entry inh	Shiga inhibitor	Cycloheximide cs
C[C@@H]1CC[C@H]2C(=O)N(Cc3ccccc3)C[C@@H](O)CN2[C@@H]1c1cccc(Br)c1	n	n	x	x
C=CCN1C(=O)c2ccccc2Sc2ccc(C(=O)NCC(OC)OC)cc21	x	x	n	n
COc1cccc(C(=O)Nc2nc(-c3ccc(S(=O)(=O)N4CCOCC4)cc3)cs2)c1	u	11µM	n	n
Cc1cc(C)c(NC(=O)COC(=O)c2ccncc2)c(C)c1	n	n	x	x
COc1ccc(/C=C2\CCC/C(=C\C=N\N(C)C)C2=O)cc1	n	n	n	28
CSc1nc(NCc2ccccc2)c2c3c(sc2n1)CN(C)CC3	n	n	53	19
Cn1ncc2c1ncn1nc(CCc3ccccc3)nc21	n	n	68.5	52.1
Cc1nc(SCC(=O)N(C)Cc2ccco2)c2c(C)c(C)sc2n1	7.3µM	u	n	n
CCCn1c(NCc2ccc3c(c2)OCO3)nc2ccccc21	n	n	n	20
C/C(=N\NC(=O)c1nnn(-c2nonc2N)c1CN1CCCCC1)c1ccccc1O	u	n	n	n
Cc1ccc(-c2nn(-c3ccccc3)cc2CNCc2ccccc2)cc1	u	u	n	n
CCC(C)NC(=O)c1cc(CC(C)C)on1 (stereo unspecified)	n	n	59	49
O=S(=O)(c1cccc(-c2cn3cccnc3n2)c1)N1CCCCCC1	n	n	n	n
CC1(c2ccc(Cl)cc2)CC(C)(C)N(C(=O)c2cccc(F)c2)c2ccccc21 (stereo unspecified)	x	n	x	x
C=CCOc1cccc(C2C(C(=O)c3cc4ccccc4o3)=C(O)C(=O)N2c2cc(C)on2)c1 (stereo unspecified)	x	x	n	n
